# Values joined by “and” are separate entries in the source; they are usually repeats but may differ in a detail not shown here. Identical values can stand only once. Records with an inconclusive call do not appear. The list shows a part of the results. Active and inactive are the calls of the source. Unless noted, calls follow the shape of the dose curve; as a rule, active = well fitted curve in the direction sought with a large enough effect; inconclusive = small, poorly fitted or top-dose-only effect, or another doubt; inactive = no such curve, though single readings can be large; an effect the other way counts as inactive or inconclusive.
# Key:
# [1] = biological target: Tyrosyl-DNA phosphodiesterase 1 (Homo sapiens) (UniProt Q9NUW8); test: Confirmation Assay for Inhibitors of Tyrosyl-DNA Phosphodiesterase (TDP1) (AID 489007); conditions: recombinant human TDP1 enzymatic activity, dose-response; also: potency is read from the fitted curve at half-maximal effect; nearly all actives have a fitted effect of over 40% in size
# Tyrosyl-DNA phosphodiesterase 1 (Homo sapiens), sequence (Q9NUW8 whole entry, looked up): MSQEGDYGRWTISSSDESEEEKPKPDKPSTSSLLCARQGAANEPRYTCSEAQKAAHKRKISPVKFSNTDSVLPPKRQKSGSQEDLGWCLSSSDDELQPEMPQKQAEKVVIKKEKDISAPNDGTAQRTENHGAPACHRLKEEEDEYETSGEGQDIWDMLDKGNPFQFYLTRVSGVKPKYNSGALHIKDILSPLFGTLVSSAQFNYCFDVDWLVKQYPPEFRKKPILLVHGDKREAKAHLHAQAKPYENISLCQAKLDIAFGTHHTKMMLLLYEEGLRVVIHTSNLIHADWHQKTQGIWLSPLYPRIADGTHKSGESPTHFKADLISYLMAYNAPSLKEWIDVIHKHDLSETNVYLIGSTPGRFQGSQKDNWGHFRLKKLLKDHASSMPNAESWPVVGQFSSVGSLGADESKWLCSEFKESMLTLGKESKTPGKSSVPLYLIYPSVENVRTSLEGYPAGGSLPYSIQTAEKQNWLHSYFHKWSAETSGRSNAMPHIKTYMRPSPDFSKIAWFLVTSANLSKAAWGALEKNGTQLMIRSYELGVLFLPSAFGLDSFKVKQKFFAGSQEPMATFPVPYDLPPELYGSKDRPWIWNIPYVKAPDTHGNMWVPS
# Method in brief: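 Tdp1 1 nM + cpd, 15 min RT; add biotin/phosphotyrosine-FITC oligo 15 nM, 5 min RT; add AS donor/acceptor beads 10 ug/ml, 10 min RT; read AlphaScreen. No-enzyme wells = max signal.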
# [2] = qHTS profiling of the MIPE4 collection as inhibitors of Plasmodium falciparum (3D7) proliferation (AID 743344; call rule not given here;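 also: scaled between DMSO vehicle wells and 0.29 µM artemisinin as full inhibition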); conditions: P. falciparum 3D7 in erythrocytes, SYBR Green DNA fluorescence, 72 h; at 5.51 µM (top of the series) unless noted
# Method in brief: (§1)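 Erythrocytes infected with P. falciparum (0.3% parasitemia, 2.5% hematocrit) incubated with compounds 72 h at 37 C, 5% CO2. Lysis with saponin/Triton buffer containing SYBR Green I, overnight at room temperature in the dark; DNA fluorescence (485/535 nm) normalised to 0.29 uM artemisinin and DMSO.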
# [3] = qHTS profiling of the MIPE4 collection as inhibitors of Plasmodium falciparum (DD2) proliferation (AID 743345; call rule not given here); conditions: P. falciparum Dd2 in erythrocytes, SYBR Green DNA, 72 h; at 5.51 µM (top of the series) unless noted
# Method in brief: as §1
# [4] = qHTS profiling of the MIPE4 collection as inhibitors of Plasmodium falciparum (DD2) proliferation (Rep 2) (AID 743346; call rule not given here); conditions: P. falciparum Dd2 in erythrocytes, SYBR Green DNA, 72 h; at 5.51 µM (top of the series) unless noted
# Method in brief: as §1
# [5] = qHTS profiling of the MIPE4 collection as inhibitors of Plasmodium falciparum (HB3) proliferation (AID 743347; call rule not given here;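 also: plate controls were DMSO vehicle wells for no effect and artemisinin wells for full effect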); conditions: P. falciparum HB3 in erythrocytes, SYBR Green DNA, 72 h; at 5.51 µM (top of the series) unless noted
# Method in brief: as §1
# [6] = biological target: Guanine nucleotide-binding protein G(i) subunit alpha-1 (Homo sapiens) (UniProt P63096); test: qHTS Assay for Inhibitors of RGS12 GoLoco Motif Activity (Green Fluorophore) (AID 879); conditions: Galphai1/FITC-RGS12 GoLoco peptide, fluorescence polarization; series mostly up to 57.1 µM;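 also: 0% = labeled peptide with Gαi1 and full inhibition = labeled peptide alone without protein; negative values mean loss of peptide binding seen as reduced polarization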
# Guanine nucleotide-binding protein G(i) subunit alpha-1 (Homo sapiens), sequence (P63096 whole entry, looked up): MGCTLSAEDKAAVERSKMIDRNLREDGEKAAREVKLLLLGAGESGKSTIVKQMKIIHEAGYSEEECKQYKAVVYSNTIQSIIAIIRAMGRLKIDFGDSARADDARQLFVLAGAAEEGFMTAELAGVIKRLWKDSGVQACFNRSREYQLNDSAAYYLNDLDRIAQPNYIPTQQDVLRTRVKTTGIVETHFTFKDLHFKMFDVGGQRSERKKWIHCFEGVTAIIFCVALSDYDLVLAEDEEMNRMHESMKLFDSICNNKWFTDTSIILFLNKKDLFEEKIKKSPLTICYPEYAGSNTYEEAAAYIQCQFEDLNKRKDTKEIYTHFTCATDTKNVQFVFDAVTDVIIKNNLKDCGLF
# Method in brief: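 Fluorescence polarization assay: 50 nM Gαi1 with 10 nM FITC-labeled RGS12 GoLoco peptide in 10 mM Tris pH 7.5, 150 mM NaCl, 0.1 mM GDP, 0.05% NP40, 10 min at room temperature with compound.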
# [7] = biological target: DNA dC->dU-editing enzyme APOBEC-3G (Homo sapiens) (UniProt Q9HC16); test: qHTS for inhibitors of Vif-A3G interactions: Validation (AID 588379); conditions: Vif-A3G protein interaction assay; series mostly up to 46.1 µM; also: 0% is about no effect
# DNA dC->dU-editing enzyme APOBEC-3G (Homo sapiens), sequence (Q9HC16 whole entry, looked up): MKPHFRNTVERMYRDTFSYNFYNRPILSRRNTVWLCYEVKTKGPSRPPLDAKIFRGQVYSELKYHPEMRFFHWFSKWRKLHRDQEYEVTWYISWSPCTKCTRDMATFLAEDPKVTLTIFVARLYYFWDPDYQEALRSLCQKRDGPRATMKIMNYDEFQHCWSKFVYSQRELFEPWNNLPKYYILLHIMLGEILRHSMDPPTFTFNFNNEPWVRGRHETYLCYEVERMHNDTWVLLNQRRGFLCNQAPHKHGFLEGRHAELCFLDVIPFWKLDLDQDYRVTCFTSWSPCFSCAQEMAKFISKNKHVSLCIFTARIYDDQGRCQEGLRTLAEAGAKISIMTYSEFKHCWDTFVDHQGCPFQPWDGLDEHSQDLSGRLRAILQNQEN
# Method in brief: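 HeLa cells stably expressing Vif and A3G-eYFP, 700 cells/well, incubated overnight at 37 deg C, then exposed to compound overnight at 37 deg C. Inhibition of Vif-mediated degradation read as increased yellow fluorescence (Ex 488/Em 500-530) by laser-scanning cytometry.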
# [8] = Cell Viability - BJ (AID 421; calls by dose curve;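 also: potency is read from the fitted curve at half-maximal effect; cells exposed to compound for 40 hours at 37 °C before readout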); conditions: BJ fibroblast viability, qHTS
# Method in brief: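 Cytotoxicity in human BJ foreskin fibroblasts is scored as loss of cellular ATP after a 40-hour exposure, measured by luciferase luminescence. Controls are DMSO and 100 uM tamoxifen.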
# [9] = Cell Viability - Hek293 (AID 427;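 active = compounds whose dose-response curve shows a full or clear partial loss of cell viability, called from curve shape rather than a numeric limit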;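 also: potency is read from the fitted curve at half-maximal effect; cells exposed to compound for 40 hours at 37 °C before reading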); conditions: qHTS
# Method in brief: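 qHTS, human embryonic kidney (adenovirus-transformed) cells; 40 hr cpd, 37 °C; CellTiter-Glo ATP luminescence. Norm: DMSO = 0, 100 uM tamoxifen = 100% inhibition. Hill-fit AC50.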
# [10] = Cell Viability - HepG2 (AID 433; calls by dose curve;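 also: potency is read from the fitted curve at half-maximal effect; potency for ATP loss meaning cytotoxicity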); conditions: qHTS
# Method in brief: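 HepG2 cells, 1500 per well, treated 40 hr at 37 °C in complete medium; viability from intracellular ATP by CellTiter-Glo luminescence. Normalized to DMSO and 100 uM tamoxifen; AC50 from Hill fit of qHTS concentration-response.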
# [11] = Cell Viability - MRC5 (AID 434; calls by dose curve;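 also: potency is read from the fitted curve at half-maximal effect; potency reflects cytotoxicity seen as loss of intracellular ATP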); conditions: MRC5 lung fibroblast viability, qHTS
# Method in brief: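 MRC5 normal human lung fibroblasts, 1500 cells/well, exposed to compound for 40 hr at 37 C. Cellular ATP was read by CellTiter-Glo luminescence; data normalized to DMSO and 100 uM tamoxifen, with AC50 from Hill fits.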
# [12] = Cell Viability - SK-N-SH (AID 435; calls by dose curve;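 also: potency is read from the fitted curve at half-maximal effect; compound exposure lasted 40 h at 37 °C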); conditions: SK-N-SH neuroblastoma cell viability qHTS
# Method in brief: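 SK-N-SH neuroblastoma cells (1500/well) treated 40 h at 37 °C in complete medium; viability read as cellular ATP by CellTiter-Glo luminescence. Normalized to DMSO and 100 uM tamoxifen; AC50 from Hill fits of qHTS concentration-response.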
# [13] = Cell Viability - N2a (AID 540); conditions: N2a mouse neuroblastoma cell viability; series mostly up to 92.2 µM;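 also: plate controls were DMSO alone for no effect and tamoxifen control for full effect; nearly all actives have a fitted effect of over 45% in size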
# Method in brief: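 Luminescent ATP signal (CellTiter-Glo, 20 min at room temperature) served as the viability read-out after N2a cells were treated with compounds for 40 hours at 37 °C. Concentration-response data were fitted to the Hill equation for AC50.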
# [14] = Cell Viability - NIH 3T3 (AID 541); conditions: NIH 3T3 cell viability, qHTS; series mostly up to 92.2 µM;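 also: plate controls were DMSO alone for no effect and tamoxifen positive control for full effect; nearly all actives have a fitted effect of over 25% in size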
# Method in brief: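 Luminescent ATP signal (CellTiter-Glo) served as the viability read-out after NIH 3T3 cells were exposed to compounds over a concentration range for 40 hr at 37 °C. Hill-equation modelling of concentration-response data gave AC50.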
# [15] = Cell Viability - SH-SY5Y (AID 544); conditions: SH-SY5Y neuroblastoma cell viability; series mostly up to 92.2 µM;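 also: 0% = DMSO alone and -100% = 100 µM tamoxifen; nearly all actives have a fitted effect of over 55% in size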
# Method in brief: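 Luminescent ATP read-out (CellTiter-Glo) measures loss of viable SH-SY5Y neuroblastoma cells after 40 hr compound exposure at 37 °C. AC50 values derive from standard Hill modelling of qHTS concentration-response data.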
# [16] = Cell Viability - Renal Proximal Tubule (AID 545); conditions: renal proximal tubule cells viability, primary cells of rat origin; series mostly up to 91.7 µM;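 also: 0% = DMSO only and -100% = 100 µM tamoxifen; nearly all actives have a fitted effect of over 40% in size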
# Method in brief: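 Rat renal proximal tubule primary cells, 1000/well, exposed to compounds for 40 hr at 37 °C in complete medium; cellular ATP read by CellTiter-Glo luminescence. AC50 from concentration-response fitted with standard Hill equation.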
# [17] = biological target: Vitamin D3 receptor (Homo sapiens) (UniProt P11473); test: qHTS for Inhibitors of the vitamin D receptor (VDR): Hit Validation using a Fluorescein Assay (AID 602200); conditions: VDR-coactivator binding, fluorescein fluorescence polarization; also: potency is read from the fitted curve at half-maximal effect
# Vitamin D3 receptor (Homo sapiens), sequence (P11473 whole entry, looked up, the tested form may be a part): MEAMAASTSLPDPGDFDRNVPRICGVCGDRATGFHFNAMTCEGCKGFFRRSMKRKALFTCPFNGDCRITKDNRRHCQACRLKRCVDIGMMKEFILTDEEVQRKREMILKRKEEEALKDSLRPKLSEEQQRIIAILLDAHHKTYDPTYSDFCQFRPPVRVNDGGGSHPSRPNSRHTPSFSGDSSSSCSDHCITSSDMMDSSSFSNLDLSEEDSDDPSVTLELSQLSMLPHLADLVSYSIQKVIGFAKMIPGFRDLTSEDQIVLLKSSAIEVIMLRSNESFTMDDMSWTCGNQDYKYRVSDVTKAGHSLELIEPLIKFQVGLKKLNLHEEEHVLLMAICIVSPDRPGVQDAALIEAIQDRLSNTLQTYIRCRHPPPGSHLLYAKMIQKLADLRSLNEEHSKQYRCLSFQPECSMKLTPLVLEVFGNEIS
# Method in brief: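 Fluorescence polarization: 1.5 uM VDR-LBD, 5 uM LG19078 and 5 nM fluorescein-labeled SRC2-3 peptide (final) with compounds, 2 h at room temperature. Read at Ex 495/Em 520 nm; peptide-only wells served as control.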
# [18] = biological target: Vitamin D3 receptor (Homo sapiens) (UniProt P11473); test: qHTS for Inhibitors of the vitamin D receptor (VDR): Hit Validation using a Beta-Lactamase Assay (AID 602202); conditions: VDR beta-lactamase reporter cells, FRET ratio, cells co-treated with VDR agonist LG190178; series mostly up to 46.1 µM; also: potency is read from the fitted curve at half-maximal effect
# Method in brief: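 Stably transfected HEK293 cells expressing VDR-GAL4 DNA-binding domain fusion with UAS-driven beta-lactamase reporter, activated by agonist LG190178; compounds incubated 18 h, then FRET beta-lactam substrate 2 h; cleaved substrate read at 447 nm emission.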
# [19] = biological target: Cytochrome P450 2D6 (Homo sapiens) (UniProt P10635); test: Cytochrome P450 family 2 subfamily D member 6 (CYP2D6) small molecule antagonists: luciferase biochemical (cell-free) qHTS assay (AID 1645840; active = well fitted curve in the direction sought with a large enough effect in the repeat runs; an effect the other way counts as inactive or inconclusive; also: nearly all actives have a fitted effect of over 55% in size; also: potency is read from the fitted curve at half-maximal effect); conditions: P450-Glo CYP2D6 enzyme, luciferin luminescence, 1 h; series mostly up to 57.4 µM
# Cytochrome P450 2D6 (Homo sapiens), sequence (P10635 whole entry, looked up): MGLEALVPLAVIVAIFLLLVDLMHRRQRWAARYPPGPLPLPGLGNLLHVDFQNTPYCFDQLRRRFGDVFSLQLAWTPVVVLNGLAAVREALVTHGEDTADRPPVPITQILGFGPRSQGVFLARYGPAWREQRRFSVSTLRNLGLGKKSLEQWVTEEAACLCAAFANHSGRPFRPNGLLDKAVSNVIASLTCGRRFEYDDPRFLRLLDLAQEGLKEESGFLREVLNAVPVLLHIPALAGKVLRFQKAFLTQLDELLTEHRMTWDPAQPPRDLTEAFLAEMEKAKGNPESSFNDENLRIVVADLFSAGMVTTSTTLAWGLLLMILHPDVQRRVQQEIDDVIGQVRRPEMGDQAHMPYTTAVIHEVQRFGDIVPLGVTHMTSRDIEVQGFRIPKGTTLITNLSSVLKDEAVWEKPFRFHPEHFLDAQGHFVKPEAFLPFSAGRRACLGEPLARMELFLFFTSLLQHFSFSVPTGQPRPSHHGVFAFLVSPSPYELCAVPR
# Method in brief: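 P450-Glo luminescent screen: recombinant CYP2D6 enzyme–proluciferin substrate mix preincubated with compound 10 min at room temperature, then NADPH regeneration added for 1 h at room temperature. Detection reagent added for 20 min; luciferin light read as relative luminescence units.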
# [20] = biological target: Cytochrome P450 2C9 (Homo sapiens) (UniProt P11712); test: Cytochrome P450 family 2 subfamily C member 9 (CYP2C9) small molecule antagonists: luciferase biochemical (cell-free) qHTS assay (AID 1645842; active = well fitted curve in the direction sought with a large enough effect in the repeat runs; an effect the other way counts as inactive or inconclusive; also: potency is read from the fitted curve at half-maximal effect; nearly all actives have a fitted effect of over 55% in size); conditions: P450-Glo CYP2C9 enzyme assay, luciferin luminescence; series mostly up to 57.4 µM
# Cytochrome P450 2C9 (Homo sapiens), sequence (P11712 whole entry, looked up): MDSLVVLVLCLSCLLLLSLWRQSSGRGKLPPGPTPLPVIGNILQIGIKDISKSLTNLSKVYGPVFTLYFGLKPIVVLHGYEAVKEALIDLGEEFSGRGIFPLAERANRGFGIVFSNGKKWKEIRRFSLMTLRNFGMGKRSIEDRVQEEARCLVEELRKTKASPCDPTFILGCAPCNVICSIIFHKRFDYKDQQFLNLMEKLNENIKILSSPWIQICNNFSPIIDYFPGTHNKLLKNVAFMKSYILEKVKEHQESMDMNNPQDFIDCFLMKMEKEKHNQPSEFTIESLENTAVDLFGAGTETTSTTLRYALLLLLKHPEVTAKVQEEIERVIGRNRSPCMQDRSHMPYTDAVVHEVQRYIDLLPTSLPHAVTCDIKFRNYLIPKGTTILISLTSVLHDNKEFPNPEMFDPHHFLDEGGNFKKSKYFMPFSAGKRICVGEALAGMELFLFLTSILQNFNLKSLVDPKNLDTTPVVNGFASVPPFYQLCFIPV
# Method in brief: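 Luminescence, after 20 min with luciferin detection reagent, reflected CYP2C9 turnover during a 1 h NADPH-driven reaction at 37C. Enzyme-substrate mix contained 0.4% bovine serum albumin and was preincubated with compound 10 min at room temperature.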
smiles,measurement,setting,value
CO/N=C(/C(=O)NC1C(=O)N2C(C(=O)O)=C(CSc3nc(=O)c(O)nn3C)CSC12)c1csc(N)n1 (centres undefined),Potency,[1],1.78 µM (active) and 12.6 µM (active)
CC1CC2C3CCC4=CC(=O)C=C[C@@]4(C)[C@]3(F)C(O)C[C@]2(C)[C@]1(O)C(=O)CO (some centres undefined),"parasite growth, % of DMSO control",[2],31.9% [at 28.5 µM]
same,"parasite growth remaining, % of DMSO control (lower = more inhibition)",[3],90.9% [at 28.5 µM]
same,"parasite growth, % of control (lower = inhibition)",[4],44.9% [at 28.5 µM]
same,"growth, % of control",[5],11.4% [at 28.5 µM]
CC(C)COC[C@H](CN(Cc1ccccc1)c1ccccc1)N1CCCC1,Potency,[6],inactive
Nc1ccccc1C(=O)CC(N)C(=O)O (centres undefined),outcome,[7],inactive
CN(C)CCOC(c1ccccc1)c1ccccc1 (tested in a mixture with another compound),Potency,[8],> 92 µM (inactive)
same,Potency,[9],> 92 µM (inactive)
same,Potency,[10],> 92 µM (inactive)
same,Potency,[11],> 92 µM (inactive)
same,Potency,[12],> 92 µM (inactive)
same,outcome,[13],inactive
same,outcome,[14],inactive
same,outcome,[15],inactive
same,outcome,[16],inactive
CCN1CCC[C@@H]1CNC(=O)c1cc(S(N)(=O)=O)ccc1OC,Potency,[6],inactive
COc1ccccc1-c1cc(C(F)(F)F)nc(S(=O)(=O)CCCC(=O)Nc2ccc(F)cc2F)n1,Potency,[17],8.91 µM (active)
same,Potency,[18],18.4 µM (active)
Cc1ccc(Cn2c(C)c3cnn(CC(=O)NCc4ccccc4)c(=O)c3c2C)cc1,Potency,[19],9.52 µM (active)
same,Potency,[20],12 µM (active)
CCOC(=O)c1ccc(NC(=O)CSc2nc3c([nH]c4ccccc43)c(=O)n2C)cc1,Potency,[19],inactive
same,Potency,[20],3.01 µM (active)
CCOc1ccc(NC(=O)c2c(NC(=O)Cc3ccccc3)sc3c2CCC(C)C3)cc1 (centres undefined),Potency,[17],8.91 µM (active)
same,Potency,[18],inactive
CN(C)C(=O)c1ccc(-c2cncnc2NCc2cccs2)cc1,Potency,[1],1.78 µM (active)
Cc1nnc(SCC(=O)NCc2ccccc2Cl)c2nn(-c3ccccc3)c(C)c12,Potency,[20],3.01 µM (active)
CCCCOc1ccc(CN2C(=O)C(=O)c3cc(Br)cc(C)c32)cc1OC,Potency,[17],8.91 µM (active)
same,Potency,[18],inactive

# Source: PubChem BioAssay (NCATS)
